Source: PubChem
GLP-1R inv ag = inverse agonists of human GLP-1 receptor; P43220; HEK293 GLP-1R CRE-luciferase, luminescence, 24 h; GLP-1R form is constitutively active; Potency, µM (highest dose often 38.3 µM), actives largely listed as inhibitors; actives 1.6% (n = 410,000); AID 624417; further: nearly all actives have a fitted effect of over 55% in size
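HEK293 cells stably co-expressing constitutively active GLP-1R and a cAMP-responsive luciferase reporter were seeded in DMEM with 10% Nu serum, given compounds after 12 h, and incubated 24 h at 37 deg C. Luminescence was then read.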
GLP1R cytotox = cytotoxicity counter-screen for GLP-1 receptor inverse agonists. HEK293 cAMP-luciferase reporter cells, luminescence, 24 h. Potency, µM (series often up to 38.3 µM), actives largely listed as inhibitors. actives 0.13% (n = 410,000). AID 624418;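 further: loss of luciferase light is scored as toxicity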
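MLSMR compounds, 24 hr on cells at 37 deg C/5% CO2; luminescence after luciferase reagent (12 min RT). Inhibition counted as the undesired cytotoxic outcome.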
RGS4 inh = human RGS4 inhibition | P49798 | Transcreener GDP fluorescence polarization, RGS4-accelerated GTP hydrolysis | Potency, µM (doses to about 114 µM), hits mostly inhibitors | actives 0.039% (n = 390,000); further: nearly all actives have a fitted effect of over 75% in size
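MLSMR compounds (23 nl, pin-transferred) preincubated 10 min at room temperature with a 500nM (2x) first reagent, then RGS4 at 900nM (2x) plus Transcreener GDP mix added; fluorescence polarization (620/688 nm) read before and after 90 min at 30 °C.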
GCN5L2 inh = blocks human GCN5L2 histone acetyltransferase. AID 504327. Potency, µM (top dose mostly 58.9 µM), most hits filed as inhibitors. actives 0.21% (n = 390,000). Q92830. GCN5L2 HAT assay, ThioGlo1 CoA-SH fluorescence
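Preincubate 20nM GCN5L2 with compound 15 min, RT → add 50uM ThioGlo1 + 75uM H3(1-25) + 70uM acetyl-CoA → read fluorescence 0 and 20 min. Primary qHTS; fluorescent artifacts likely.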
GLP-1R agonist = agonists of human GLP-1 receptor; P43220; HEK293 GLP-1R CRE-luciferase, luminescence, 4-6 h; cells express a hypersensitive GLP-1R form; Potency, µM (highest dose often 45.6 µM), hits mostly activators; actives 0.007% (n = 380,000); AID 624172
PTHR1 ag = agonists of human PTHR1 parathyroid hormone receptor; Potency, µM (doses to about 115 µM), usual class: activators; actives 0.075% (n = 410,000); HEK293 GP2 PTHR1 cells, GloSensor cAMP luminescence, 1 h; further: nearly all actives have a fitted effect of over 55% in size
Target sequence (Q03431 whole entry, looked up): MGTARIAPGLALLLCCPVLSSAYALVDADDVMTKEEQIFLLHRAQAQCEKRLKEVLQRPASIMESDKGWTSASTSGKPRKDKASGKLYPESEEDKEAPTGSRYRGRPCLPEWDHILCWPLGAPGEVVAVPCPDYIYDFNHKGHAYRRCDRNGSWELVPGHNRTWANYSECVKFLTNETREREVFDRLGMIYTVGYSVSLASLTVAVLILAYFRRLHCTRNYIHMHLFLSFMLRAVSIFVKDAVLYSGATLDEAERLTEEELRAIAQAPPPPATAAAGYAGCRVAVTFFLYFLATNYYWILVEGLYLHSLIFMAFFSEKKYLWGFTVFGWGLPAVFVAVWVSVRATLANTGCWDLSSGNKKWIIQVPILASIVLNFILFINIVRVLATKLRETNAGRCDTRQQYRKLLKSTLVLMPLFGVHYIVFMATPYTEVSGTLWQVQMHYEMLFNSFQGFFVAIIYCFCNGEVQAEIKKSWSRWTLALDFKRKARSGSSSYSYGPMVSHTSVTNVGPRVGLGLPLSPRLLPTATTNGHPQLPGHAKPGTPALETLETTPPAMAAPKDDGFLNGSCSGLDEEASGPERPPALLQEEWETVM
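HEK-293-derived GP2 cells expressing PTHR1 and a GloSensor cAMP reporter, 3,000/well, plated overnight, given luciferin plus IBMX (each 0.5 mM as added) for 1 h at 37 °C, then compound for 1 h at 37 °C. Luminescence was read after 15 min at room temperature.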
Each line names hits and unclear results; the compound was inactive in the other large screens. This is a sample that favours compounds with a hit; in the whole collection about 1.8% have one here. The call rests on the fitted dose curve; in most records, active means well fitted curve in the direction sought with a large enough effect; inconclusive means small, poorly fitted or top-dose-only effect, or another doubt; inactive means no such curve, though single readings can be large; an effect the other way counts as inactive or inconclusive.

Fc1ccc(CNc2ccc(N3CCN(Cc4ccccc4)CC3)cc2)cc1	GLP-1R inv ag 4.5µM
CN(C)c1ccc(-c2ccc3ncnc(-n4ccnc4)c3c2)cc1	GCN5L2 inh 25.1µM (no result: GLP-1R inv ag, GLP1R cytotox, RGS4 inh, GLP-1R agonist, PTHR1 ag)
Fc1ccc(N=c2ssnc2Cl)c(F)c1	RGS4 inh inconclusive, GCN5L2 inh 7.94µM
CCOC(=O)c1c(C)oc2ccc(N(C(=O)Oc3ccccc3)S(=O)(=O)c3ccc(CC)cc3)cc12	GLP-1R inv ag inconclusive (no result: GLP-1R agonist)
CC(=O)Oc1ccc2ccccc2c1C(NC(=O)Cc1ccccc1)c1ccccc1Cl (stereo not given)	GLP-1R inv ag 5.62µM, GLP1R cytotox inconclusive
CCN(CC)c1nc(-c2ccccn2)nc(-c2ccccc2)c1C#N	GLP-1R inv ag 13µM, GLP1R cytotox inconclusive
Cc1ccc(CNC(=O)c2sc3nc[nH]c(=O)c3c2C)cc1	none (no result: GLP-1R agonist)
Cc1ccc(C)c(S(=O)(=O)NCc2cccnc2)c1	none
Cc1cccc(NC(=S)NC(=O)C2CC2)c1	none (no result: GLP-1R inv ag, GLP1R cytotox, RGS4 inh, GLP-1R agonist, PTHR1 ag)
COCC(=O)N/N=C\c1ccc(OC/C=C/c2ccccc2)c(OC)c1	GLP-1R inv ag inconclusive, GLP1R cytotox inconclusive
Cc1cc(C)c(C)c(S(=O)(=O)N2CCSCC2)c1C	GLP-1R inv ag 10µM
Cc1ccc(N2C(=O)N(CC(=O)Nc3cc(Cl)ccc3C)C(=O)C2C)cc1 (stereo not given)	GLP-1R inv ag 10µM
CSCC[C@H](NC(=O)[C@H](CC(C)C)NC(=O)[C@@H]1CCCN1C(=O)[C@H](Cc1ccccc1)NC(=O)[C@H](Cc1ccccc1)NC(=O)[C@H](CCC(N)=O)NC(=O)[C@H](CCC(N)=O)NC(=O)[C@@H]1CCCN1C(=O)[C@H](CCCCN)NC(=O)[C@@H]1CCCN1C(=O)[C@@H](N)CCCN=C(N)N)C(N)=O	none (no result: GLP-1R inv ag, GLP1R cytotox, RGS4 inh, GLP-1R agonist, PTHR1 ag)
O=C(Nc1cccc(Cl)c1)N1CCN2C(=O)c3ccccc3C12c1ccccc1 (stereo not given)	GLP-1R inv ag 8.91µM, GLP1R cytotox inconclusive
CCN1CCN(S(=O)(=O)c2ccc(Cl)c(C(=O)Nc3ccccc3N3CCCC3)c2)CC1	GLP-1R inv ag inconclusive, GCN5L2 inh inconclusive
CN(CC(=O)Nc1cccc(F)c1)C(=O)c1ccccc1Cc1ccccc1	GLP-1R inv ag 13µM
CCN1c2cc(C)ccc2-n2cccc2C12CCN(C(=O)Nc1cc(OC)c(OC)c(OC)c1)CC2	GLP-1R inv ag 11µM (no result: GLP-1R agonist)
Cc1nc2c(-c3ccc(F)cc3)cnn2c(N)c1-c1ccccc1	GLP-1R inv ag 0.891µM
O=[N+]([O-])c1ccc(O)c(/C=N/NC(=S)Nc2ccc(Cl)cc2Cl)c1	GLP-1R inv ag 2µM
COc1ccccc1N=Nc1ccc(O)c2ncccc12	GLP-1R inv ag inconclusive, GLP1R cytotox 1.26µM
CCC1(C)Cc2sc3c(=O)[nH]c(=S)[nH]c3c2CO1 (stereo not given)	RGS4 inh inconclusive, GCN5L2 inh 25µM
CN1CCN(S(=O)(=O)c2ccc(NC(=O)Nc3cccc(Cl)c3)cc2)CC1	GLP-1R inv ag inconclusive
CCN1C[C@@H]2[C@@H]3C(=O)N(Cc4ccccc4)C(=O)[C@@H]3[C@](CC)(C1=O)N2C(=O)c1ccc(F)cc1	none (no result: GCN5L2 inh)
CCCOc1ccccc1C1C(C(=O)Nc2ccccc2)=C(C)Nc2nnnn21 (stereo not given)	GLP-1R inv ag 8.91µM, GLP1R cytotox inconclusive (no result: GLP-1R agonist)
Cc1cccc(N2CCN(C(=O)CCc3c(C)nc4c(c3C)c(=O)n(C)c(=O)n4C)CC2)c1C	none
O=C(CN1C(=O)NC2(CCCCC2)C1=O)NCc1ccc2c(c1)OCO2	none
C/C(=N\NC(=S)NCCc1ccccc1)c1ccc(C)cc1	GLP-1R inv ag inconclusive, GLP1R cytotox 10µM
OC1CCC(Nc2ncnc3sccc23)CC1 (stereo not given)	GLP1R cytotox inconclusive
O=C(Nc1ccc(Cl)cc1)c1cccc(S(=O)(=O)Nc2ccccn2)c1	none
COC(=O)c1ccc(C23CC4(C2)[C@H](CN(Cc2cccnc2)[C@@H]4c2ccccc2)C3c2ccccc2)cc1 (stereo not given in full)	GLP-1R inv ag 8.91µM
COc1ccc(N2CCN(CCNC(=O)Nc3cccc(C)c3C)CC2)cc1	none
COc1cccc(NC(CNS(=O)(=O)c2ccc(C)cc2)c2ccccc2)c1 (stereo not given)	GLP-1R inv ag 10µM (no result: GLP-1R agonist)
Cc1ccc(N(C)C(CNS(=O)(=O)c2ccccc2)c2ccccc2)cc1 (stereo not given)	GLP-1R inv ag 10µM (no result: GLP-1R agonist)
CN(C)CCCN(C(=O)c1ccco1)c1nc2ccc(Cl)cc2s1	GLP-1R inv ag inconclusive, GLP1R cytotox inconclusive
C[C@@]12C(=O)OC(=O)[C@]1(C)C1CCC2O1	GLP-1R inv ag 1.78µM, GLP1R cytotox inconclusive
CCn1nc(C)c(/C=N/NC(=S)Nc2ccc(Cl)cc2Cl)c1C	GLP-1R inv ag 3.98µM, GLP1R cytotox inconclusive
Cc1[nH]c2ccccc2c1/C=N/NC(=O)c1cccc(S(=O)(=O)Nc2cccc(C(F)(F)F)c2)c1	GLP-1R inv ag 12.6µM, GLP1R cytotox inconclusive
Cc1ccc(Sc2ncccc2COC(=O)NC(C)C)cc1	none
COC(=O)C1CCN(C(=O)COC(=O)c2oc3ccc(OC)cc3c2C)CC1	none
CCOc1ccc(CNC(=O)CCCn2c(=O)c3cccn3c3ccccc32)cc1	none (no result: GLP-1R agonist)
N#CC(c1ccc(F)cc1)c1ccc(C(=O)c2ccc(F)cc2)cc1 (stereo not given)	GLP-1R inv ag inconclusive
CN(C)S(=O)(=O)c1cccc(NC(=O)COC(=O)c2cc(-c3cccc(Br)c3)nc3ccccc23)c1	GLP-1R inv ag 10µM
O=C(C1=NN(c2ccccc2)C2C(=O)N(c3ccccc3)C(=O)C12)c1ccccc1 (stereo not given)	GCN5L2 inh inconclusive
Cc1cccc(NC(=S)NCCc2ccccc2)n1	GLP-1R inv ag inconclusive, GLP1R cytotox 4µM
Cc1ccc(S(=O)(=O)NCC(c2ccccc2)N2CCCCC2)cc1 (stereo not given)	GLP-1R inv ag 10µM
COc1ccc(C2=Nn3c(nnc3C3CCCCC3)SC2)cc1OC	GLP-1R agonist 3.2µM
Cc1ccc2nc(-c3ccc(NC(=O)C4CCCO4)cc3)[nH]c2c1 (stereo not given)	GLP-1R inv ag 7.94µM
COc1cc(C(=O)Oc2ccccc2/C=N/NC(=O)c2ccc(Cl)cc2Cl)cc(OC)c1OC	GLP-1R inv ag 2.2µM
C/C(=N\NC(=S)NCCc1ccccc1)c1ccc(Cl)cc1	GLP-1R inv ag 10µM, GLP1R cytotox inconclusive, GLP-1R agonist inconclusive
O=C(OCC(=O)N(Cc1ccccc1)Cc1ccccc1)c1ccccc1NCCO	GLP-1R inv ag 5.6µM
